According to PubChem BioAssay (NCATS):
Records with an inconclusive call do not appear. Activity calls are given as the source filed them. Calls follow the shape of the dose curve; as a rule, active = well fitted curve in the direction sought with a large enough effect; inconclusive = small, poorly fitted or top-dose-only effect, or another doubt; inactive = no such curve, though single readings can be large; an effect the other way counts as inactive or inconclusive.

Assays:
[1] = qHTS of pediatric cancer cell lines to identify multiple opportunities for drug repurposing: Confirmatory screen for TC32 cells (AID 1347118);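 also: cells exposed to compound for 48 h before the read; nearly all actives have a fitted effect of over 65% in size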; also: potency is read from the fitted curve at half-maximal effect
In short: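 Luminescent ATP read-out (CellTiter-Glo) of metabolically active TC32 cells after 48 h exposure. Concentration-response curves came from 11-point (MIPE, 0.78 nM–46 µM) or 8-point (NPC, 0.59 nM–46 µM) primary titrations; follow-up used 11 points.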

[2] = qHTS of pediatric cancer cell lines to identify multiple opportunities for drug repurposing: Confirmatory screen for MG 63 (6-TG R) cells (AID 1347119); also: nearly all actives have a fitted effect of over 55% in size; also: potency is read from the fitted curve at half-maximal effect
In short: (§1)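 Cells (500-1,000/well) rested 5 h, then received compounds for 48 h; metabolically active cells were measured by CellTiter-Glo luminescence. Final concentrations spanned up to 46 µM (MIPE, 11-point) or 0.59 nM-46 µM (NPC, 8-point) in primary screens, 11-point in follow-ups.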

[3] = qHTS of pediatric cancer cell lines to identify multiple opportunities for drug repurposing: Confirmatory screen for control Hh wild type fibroblast cells (AID 1347121); also: nearly all actives have a fitted effect of over 70% in size; also: potency is read from the fitted curve at half-maximal effect
In short: as §1

[4] = qHTS of pediatric cancer cell lines to identify multiple opportunities for drug repurposing: Confirmatory screen for Rh41 cells (AID 1347123);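 also: 48 h compound exposure; nearly all actives have a fitted effect of over 60% in size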; also: potency is read from the fitted curve at half-maximal effect
In short: as §1

[5] = qHTS of pediatric cancer cell lines to identify multiple opportunities for drug repurposing: Confirmatory screen for Rh18 cells (AID 1347125); also: nearly all actives have a fitted effect of over 55% in size; also: potency is read from the fitted curve at half-maximal effect
In short: as §1

[6] = qHTS of pediatric cancer cell lines to identify multiple opportunities for drug repurposing: Confirmatory screen for Rh30 cells (AID 1347126); also: nearly all actives have a fitted effect of over 55% in size; also: potency is read from the fitted curve at half-maximal effect
In short: as §1

[7] = qHTS of pediatric cancer cell lines to identify multiple opportunities for drug repurposing: Confirmatory screen for SK-N-SH cells (AID 1347129);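 also: cells exposed to compound for 48 h before viability read; nearly all actives have a fitted effect of over 60% in size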; also: potency is read from the fitted curve at half-maximal effect
In short: as §1

[8] = tested on: Zika virus NS2B-NS3 protease; experiment: Primary screen GU AMC qHTS for Zika virus inhibitors (AID 1347154); also: nearly all actives have a fitted effect of over 70% in size; also: potency is read from the fitted curve at half-maximal effect
In short: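 Fluorogenic AMC-substrate cleavage by noncovalent NS2B-NS3 protease complex (25 nM, pH 8.0 Tris buffer with Tween 20) followed for 15 minutes at room temperature (~20% conversion). Percent inhibition from ex340/em450 signal change, fitted by 4-parameter Hill equation.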

[9] = qHTS of pediatric cancer cell lines to identify multiple opportunities for drug repurposing: Confirmatory screen for U-2 OS cells (AID 1347122); also: nearly all actives have a fitted effect of over 65% in size; also: potency is read from the fitted curve at half-maximal effect
In short: as §1

[10] = qHTS of pediatric cancer cell lines to identify multiple opportunities for drug repurposing: Confirmatory screen for RD cells (AID 1347124);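 also: cells exposed to compound for 48 h before viability readout; nearly all actives have a fitted effect of over 65% in size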; also: potency is read from the fitted curve at half-maximal effect
In short: as §1

[11] = tested on: Zika virus NS2B-NS3 protease (unlinked complex); experiment: Primary screen GU Rhodamine qHTS for Zika virus inhibitors: Unlinked NS2B-NS3 protease assay (AID 1347159); also: nearly all actives have a fitted effect of over 60% in size; also: potency is read from the fitted curve at half-maximal effect
In short: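 Percent inhibition came from the 15-min rise in Rhodamine110 fluorescence (1.5 microM substrate, ~15% conversion), normalized to no-inhibitor and no-enzyme wells and Hill-fitted. Unlinked protease, 25 nM, pH 8.0 Tris buffer; compounds up to 114 microM, 15-min preincubation.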

[12] = qHTS of pediatric cancer cell lines to identify multiple opportunities for drug repurposing: Confirmatory screen for Saos-2 cells (AID 1347127); also: nearly all actives have a fitted effect of over 60% in size; also: potency is read from the fitted curve at half-maximal effect
In short: as §1

[13] = qHTS of pediatric cancer cell lines to identify multiple opportunities for drug repurposing: Confirmatory screen for OHS-50 cells (AID 1347128);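 also: compound exposure lasted 48 h at 37 degrees C; nearly all actives have a fitted effect of over 55% in size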; also: potency is read from the fitted curve at half-maximal effect
In short: as §1

[14] = tested on: Zika virus NS2B-NS3 protease (unlinked complex); experiment: Confirmatory screen GU AMC qHTS for Zika virus inhibitors (AID 1347153);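 also: enzyme at 25 nM with substrate at 10 µM below its Km of 18.3 µM; potency is read from the fitted curve at half-maximal effect; nearly all actives have a fitted effect of over 70% in size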
In short: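 Compounds were preincubated 15 min at room temperature with 25 nM noncovalent NS2B-NS3 protease at pH 8.0; AMC substrate added at 10 microM and 15-min fluorescence gain (340/450 nm) converted to percent inhibition, fitted 4-parameter.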

[15] = ZIKV-mCherry secondary qHTS for Zika virus inhibitors (AID 1347158); also: top concentration of the series differs between compounds
In short: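 This orthogonal imaging screen measured ZIKV-mCherry infection of Vero cells exposed to compound, MOI 1, 48-72 h. Percent infection came from segmented nuclei scored mCherry-positive above 3 SD of negative controls.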

Compound	Potency [1]	Potency [2]	Potency [3]	Potency [4]	Potency [5]	Potency [6]	Potency [7]	Potency [8]	Potency [9]	Potency [10]	Potency [11]	Potency [12]	Potency [13]	Potency [14]	Potency [15]
C[C@@H](Oc1cc(-n2cnc3ccc(CN4CCN(C)CC4)cc32)sc1C(N)=O)c1ccccc1C(F)(F)F	53.7 nM (active)	60.3 nM (active)	42700 nM (active)	4140 nM (active)	47900 nM (active)	13100 nM (active)	13200 nM (active)	inactive							
Nc1ccccc1NC(=O)c1ccc(CNc2nccc(-c3cccnc3)n2)cc1	inactive	inactive	inactive		1170 nM (active)			inactive	414 nM (active)	1650 nM (active)	inactive				
CC(=O)OCC(=O)[C@@]1(O)[C@H](C)C[C@H]2[C@@H]3C=C(C)C4=Cc5c(cnn5-c5ccccc5)C[C@]4(C)[C@@H]3[C@@H](O)C[C@@]21C	4140 nM (active)	18500 nM (active)		13100 nM (active)	16500 nM (active)	16500 nM (active)	14800 nM (active)	inactive	9270 nM (active)	9270 nM (active)		14700 nM (active)			
COc1ccc(C=Cc2cc(OC)c(OC)c(OC)c2)cc1O	13.1 nM (active)	10.4 nM (active)	inactive	10.4 nM (active)	inactive					11.7 nM (active)		10.4 nM (active)			
C=CC(=O)Nc1cccc(Oc2nc(Nc3ccc(N4CCN(C)CC4)cc3)ncc2Cl)c1	1170 nM (active)	2930 nM (active)	20800 nM (active)	2610 nM (active)			2960 nM (active)	inactive			inactive	2930 nM (active)			
COc1cccc(Nc2c(C(N)=O)cnc3c(C)cc(S(=O)(=O)c4cccc(C(=O)N(C)C)c4)cc23)c1	512 nM (active)	inactive	inactive				inactive	inactive			inactive	inactive	inactive		
C#Cc1cccc(Nc2ncnc3cc(OC)c(OCCCCCCC(=O)NO)cc23)c1	676 nM (active)	851 nM (active)	10700 nM (active)	1070 nM (active)	1910 nM (active)	2140 nM (active)	2410 nM (active)			1200 nM (active)		1350 nM (active)			
CC1=C(CO)C(=O)O[C@@H]([C@@H](C)[C@H]2CC[C@H]3[C@@H]4C[C@H]5O[C@]56[C@@H](O)C=CC(=O)[C@]6(C)[C@@H]4CC[C@]23C)C1	inactive	inactive	inactive	inactive			inactive	inactive				inactive			
COC(=O)Nc1nc2ccc(C(=O)c3ccc(F)cc3)cc2[nH]1	1170 nM (active)	1470 nM (active)	inactive		inactive	inactive	inactive	inactive		2930 nM (active)	inactive	1850 nM (active)			
CC[C@@H]1C(=O)N(C)c2cnc(Nc3ccc(C(=O)NC4CCN(C)CC4)cc3OC)nc2N1C1CCCC1	52.2 nM (active)	92.8 nM (active)	18500 nM (active)		18500 nM (active)		6620 nM (active)	inactive		46.5 nM (active)		36.9 nM (active)	52.2 nM (active)		
CC(C)[C@H](C(=O)Nc1ccc(C(=O)NO)cc1)c1ccccc1	737 nM (active)	657 nM (active)		1170 nM (active)	827 nM (active)		inactive			1650 nM (active)		1850 nM (active)			
COc1ccc(F)c(F)c1C(=O)c1cnc(NC2CCN(S(C)(=O)=O)CC2)nc1N	2080 nM (active)		inactive	2330 nM (active)			2350 nM (active)	inactive	3290 nM (active)	827 nM (active)	inactive		2330 nM (active)		
Cc1c(C)n(Cc2ccc(-c3ccccc3C(=O)O)cc2)c2ccc(C(=O)N[C@@H](C)c3ccc([N+](=O)[O-])cc3)cc12		inactive	inactive	9270 nM (active)	inactive		inactive	19200 nM (active)	inactive	inactive	2820 nM (active)	inactive	inactive	21500 nM (active)	inactive
CC[C@@H]1C(=O)N(C)c2cnc(Nc3ccc(C(=O)NC4CCC(N5CCN(CC6CC6)CC5)CC4)cc3OC)nc2N1C(C)C (stereo partly drawn)		inactive	inactive	inactive	inactive		inactive	inactive	inactive	inactive	inactive	inactive			
CC(C)C[C@H](NC(=O)CNC(=O)c1cc(Cl)ccc1Cl)B(O)O	inactive			165 nM (active)	369 nM (active)		418 nM (active)	inactive	928 nM (active)	465 nM (active)					
Cc1c(Cn2c(C)nc3c(C(=O)O)cc(N4CCOCC4)cc32)cccc1C(F)(F)F		inactive	inactive	inactive	inactive	inactive			23300 nM (active)	inactive		inactive			
